The results in this text go back to PubChem BioAssay.

Experiment [1] concerns Human papillomavirus type 1a protein E7 (residues 44-93). The experiment in a line: HPV1a E7 fragment binders on microarrays, primary screen, biochemical, small-molecule microarray, residues 44-93, 635 nm fluorescence (AID 1108).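 Note: E7 fragment applied at 1 µg/mL in TBST for 1 h at 4 C; score combines spot fluorescence with its signal to noise ratio.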 The conditions noted are these: small-molecule microarray binding, fluorescence 635 nm; higher = more signal.
Experiment [2] is described as follows: modulators of HCV replicon luciferase signal, primary screen, HCV replication inhibitor project, Huh7 cells, luciferase reporter (AID 1109).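 Note: huh7 hepatoma cells harbouring a luciferase neomycin HCV replicon reporter; luciferase luminescence as measure of HCV replicon replication; test concentration not given here.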 The conditions noted are these: 48 h, higher = more signal. In general terms: Replicon systems follow genome replication, usually without infectious particles.
The target of experiment [3] is Left-right determination factor 2 (Homo sapiens) (UniProt O00292). The experiment in a line: LEFTY2 binders on small-molecule microarrays, primary screen, biochemical, small-molecule microarray, 635 nm fluorescence scan (AID 1110). Particulars: LEFTY2 binding, higher = more signal.
Sequence of Left-right determination factor 2 (Homo sapiens) (O00292 whole entry, looked up): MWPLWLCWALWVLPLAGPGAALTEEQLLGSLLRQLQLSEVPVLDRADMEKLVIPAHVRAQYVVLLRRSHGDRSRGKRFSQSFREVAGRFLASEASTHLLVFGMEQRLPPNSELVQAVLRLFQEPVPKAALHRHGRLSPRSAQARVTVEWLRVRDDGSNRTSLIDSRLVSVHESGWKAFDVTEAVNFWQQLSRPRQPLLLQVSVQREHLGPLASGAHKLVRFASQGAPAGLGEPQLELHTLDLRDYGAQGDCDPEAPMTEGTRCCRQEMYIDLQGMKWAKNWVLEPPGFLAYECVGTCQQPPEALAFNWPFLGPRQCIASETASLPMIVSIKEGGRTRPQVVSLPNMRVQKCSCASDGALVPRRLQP
Experiment [4] deals with Calmodulin-1 (Homo sapiens) (UniProt P0DP23). The experiment in a line: CALM1 binders on microarrays, EGTA buffer, profiling panel, biochemical, small-molecule microarray, Cy5-labelled CALM1 (AID 1111).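 Note: labelled calmodulin applied in Tris saline Tween buffer holding calcium plus EGTA and DTT.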 The conditions noted are these: Cy5-CALM1 binding fluorescence, higher = more signal.
Experiment [5] shares this target. The experiment in a line: calcium-bound CALM1 binders on microarrays, profiling panel, artefact control for SMM control-protein annotation, biochemical, small-molecule microarray, Cy5-labelled CALM1, plus calcium (AID 1112).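 Note: score merges spot fluorescence with signal to noise from triplicate slides.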 Particulars: Cy5-CALM1 binding fluorescence, higher = more signal.
Experiment [6] in a line: small-molecule microarray binders of probe aWnt5a, primary screen, biochemical, biotinylated probe, 635/667 nm fluorescence (AID 1113).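 Note: score merges 667 nm fluorescence intensity with signal-to-noise per printed feature.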 The conditions noted are these: higher = more signal.
A short description of experiment [7]: small-molecule microarray binders of probe aShh, primary screen, biochemical, biotinylated probe, 635/667 nm fluorescence (AID 1114).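 Note: probe is biotin-labelled aShh protein from a stem cell growth factor screen; measures binding of labelled protein to compounds printed on the slide; score merges feature fluorescence at 667 nm with signal-to-noise.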 Particulars: higher = more signal.
Experiment [8] can be described thus: small-molecule microarray binders of probe aNog, primary screen, biochemical, biotinylated probe, 635/667 nm fluorescence (AID 1115).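 Note: probe is biotinylated aNog protein used at 0.15 µg/mL for 1 h at 4 C; z-score combines 667 nm fluorescence of each spot with its signal to noise.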 Particulars: higher = more signal.
The target in experiment [9] is Torsin-1A-interacting protein 1 (Homo sapiens) (UniProt Q5JTV8). Description: LAP1 binders from COS7 cell lysate, primary screen, small-molecule microarray, 635/667 nm fluorescence (AID 1116). Particulars: COS7-hLAP1 lysate binding, 635 nm fluorescence, higher = more signal.
Sequence of Torsin-1A-interacting protein 1 (Homo sapiens) (Q5JTV8 whole entry, looked up): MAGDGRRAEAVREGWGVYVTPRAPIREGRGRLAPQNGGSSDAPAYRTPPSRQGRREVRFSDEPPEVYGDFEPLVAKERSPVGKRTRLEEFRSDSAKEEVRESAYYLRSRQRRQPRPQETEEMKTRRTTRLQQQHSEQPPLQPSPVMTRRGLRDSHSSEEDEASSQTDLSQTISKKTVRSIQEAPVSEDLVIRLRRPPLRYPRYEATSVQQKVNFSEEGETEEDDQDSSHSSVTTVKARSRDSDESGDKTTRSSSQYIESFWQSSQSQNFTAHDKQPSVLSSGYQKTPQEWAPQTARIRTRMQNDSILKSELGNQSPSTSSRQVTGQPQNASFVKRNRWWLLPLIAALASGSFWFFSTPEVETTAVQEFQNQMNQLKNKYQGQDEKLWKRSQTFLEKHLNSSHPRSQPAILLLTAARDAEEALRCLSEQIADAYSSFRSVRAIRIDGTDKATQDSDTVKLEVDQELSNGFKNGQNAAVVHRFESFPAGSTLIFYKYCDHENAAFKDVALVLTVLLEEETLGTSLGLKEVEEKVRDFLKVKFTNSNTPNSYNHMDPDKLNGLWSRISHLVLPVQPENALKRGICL
Experiment [10] concerns the target Alpha-bungarotoxin (Bungarus multicinctus) (UniProt P60615). The experiment in a line: alpha-bungarotoxin binders on microarray, profiling panel, artefact control for SMM control protein annotation, biochemical, small-molecule microarray, Alexa647 label, 635/667 nm fluorescence (AID 1117). Particulars: alpha-BTX-A647 binding fluorescence, higher = more signal.
Another experiment deals with Albumin (Bos taurus) (UniProt P02769). The experiment in a line: bovine serum albumin binders on microarray, profiling panel, artefact control for SMM control protein annotation, biochemical, small-molecule microarray, Alexa647 label, 635/667 nm fluorescence (AID 1118).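 Note: score merges 667 nm emission intensity and signal-to-noise per printed compound spot.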 Particulars: BSA-A647 binding, fluorescence 635 nm, higher = more signal.
Sequence of Albumin (Bos taurus) (P02769 whole entry, looked up): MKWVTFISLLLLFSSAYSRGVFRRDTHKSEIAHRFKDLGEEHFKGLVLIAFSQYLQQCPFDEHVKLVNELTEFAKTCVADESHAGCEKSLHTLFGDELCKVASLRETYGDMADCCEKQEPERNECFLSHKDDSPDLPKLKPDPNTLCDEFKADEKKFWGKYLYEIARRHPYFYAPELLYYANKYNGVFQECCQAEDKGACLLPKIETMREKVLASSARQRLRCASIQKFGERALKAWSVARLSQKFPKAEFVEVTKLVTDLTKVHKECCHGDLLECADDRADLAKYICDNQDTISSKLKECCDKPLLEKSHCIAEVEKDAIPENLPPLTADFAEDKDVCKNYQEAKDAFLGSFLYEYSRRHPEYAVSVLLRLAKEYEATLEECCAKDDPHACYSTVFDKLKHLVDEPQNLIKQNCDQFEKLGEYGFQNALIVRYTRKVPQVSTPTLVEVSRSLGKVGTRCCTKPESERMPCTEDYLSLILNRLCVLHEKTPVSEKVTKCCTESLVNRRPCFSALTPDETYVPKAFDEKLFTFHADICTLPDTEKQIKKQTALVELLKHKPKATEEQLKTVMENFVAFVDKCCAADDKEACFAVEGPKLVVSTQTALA
Experiment [11] in a line: small-molecule microarray binders of probe aXIP, primary screen, biochemical, NeuroSMM set, 635/667 nm fluorescence (AID 1119).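 Note: probe is the protein aXip251-270 applied at 1 µg/mL to compound-printed slides; binding of probe to printed compounds measured as 667 nm fluorescence plus signal to noise.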 Particulars: higher = more signal, called active from +8 up or from −8 down.
The nature of experiment [12]: small-molecule binders of probe aNOTCH3, primary screen, biochemical, small-molecule microarray, 635/667 nm fluorescence (AID 1120).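 Note: probe is a biotin-tagged antibody raised against NOTCH3 rather than NOTCH3 protein; score merges spot fluorescence near 667 nm with spot signal to noise.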 Particulars: higher = more signal.
The nature of experiment [13]: small-molecule binders of probe aNOTCH2, primary screen, biochemical, small-molecule microarray, 635/667 nm fluorescence (AID 1121).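 Note: score merges feature fluorescence read at 667 nm with its signal to noise.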 Particulars: higher = more signal.
Experiment [14] concerns the target Carbonic anhydrase 2 (Homo sapiens) (UniProt P00918). Description: CAII small-molecule binders, profiling panel, biochemical, small-molecule microarray, Alexa647-labelled CAII (AID 1122). Particulars: CAII-A647 binding fluorescence, higher = more signal.
Experiment [15] in a line: COS7 lysate on small-molecule microarray, probe aHis, 635 nm (AID 1123).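 Note: z-score combines 667nm fluorescence intensity with signal-to-noise per printed compound spot.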 The conditions noted are these: COS7 cell lysate, fluorescence, higher = more signal.
Experiment [16] can be described thus: compound binding in COS7 lysate, probe aLAP1, primary screen, cell lysate, small-molecule microarray (AID 1124).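 Note: lysate comes from COS7 cells expressing LAP1 and is applied at 0.3 µg/mL; score merges spot fluorescence near 667 nm with signal-to-noise over triplicate slides.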 The conditions noted are these: probe aLAP1, fluorescence, higher = more signal.
The test system of a further experiment is Sam68 (KHDRBS1). Description: Sam68 small-molecule binders, primary screen, biochemical, small-molecule microarray, 635 nm fluorescence (AID 1125).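 Note: score merges 667 nm channel intensity with signal to noise over triplicate slides.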 The conditions noted are these: small-molecule microarray binding, higher = more signal.
Experiment [17] relates to Chordin-like protein 2 (CHRDL2). The experiment in a line: CHRDL2 small-molecule binders, primary screen, biochemical, small-molecule microarray, 635 nm fluorescence (AID 1126).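 Note: printed compound slides probed with Chrdl2 protein at 4 µg/mL for 1 h at 4 C; score merges 667 nm emission intensity with signal to noise over three replicate slides.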 The conditions noted are these: small-molecule microarray binding, fluorescence 635 nm; higher = more signal.
Experiment [18] concerns the target Concanavalin-A (Canavalia ensiformis) (UniProt P02866). The experiment in a line: ConA small-molecule binders, primary screen, artefact control for SMM control protein annotation, biochemical, small-molecule microarray, Alexa647 label, 635 nm (AID 1127).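 Note: z combines 667 nm emission intensity with signal-to-noise across three replicate slides.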 Particulars: ConA-A647 binding fluorescence, higher = more signal.

Structures are written as SMILES. Activity calls are given as the source filed them.

Sequence of Concanavalin-A (Canavalia ensiformis) (P02866 whole entry, looked up): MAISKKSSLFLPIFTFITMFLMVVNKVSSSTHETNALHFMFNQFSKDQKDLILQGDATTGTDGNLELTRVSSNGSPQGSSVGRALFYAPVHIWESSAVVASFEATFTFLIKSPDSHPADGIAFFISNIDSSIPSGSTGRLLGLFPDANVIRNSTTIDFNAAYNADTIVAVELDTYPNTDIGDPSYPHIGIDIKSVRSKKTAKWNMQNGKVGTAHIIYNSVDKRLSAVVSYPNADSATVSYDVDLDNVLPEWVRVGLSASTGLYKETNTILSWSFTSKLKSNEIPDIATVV
Sequence of Alpha-bungarotoxin (Bungarus multicinctus) (P60615 whole entry, looked up): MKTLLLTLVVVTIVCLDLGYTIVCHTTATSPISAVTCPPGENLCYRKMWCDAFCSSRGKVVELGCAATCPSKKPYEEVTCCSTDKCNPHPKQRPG

As to `COc1ccc(CCNC(=O)[C@@]2(c3ccc([N+](=O)[O-])cc3)CC(=O)N(CC34CC5CC(CC(C5)C3)C4)[C@@H]2c2ccc(CO)cc2I)cc1`, the composite z-score in experiment [1] is 1.38; in [3], 0.261; in [4] it was 0.408; in [5], -0.266; in experiment [6], -0.0643; in experiment [7], -0.312. In addition, the composite z-score is 0.769 in experiment [8]; 0.757 in experiment [9]; 0.962 in [10]; -0.367 with Albumin (Bos taurus); -0.332 in experiment [12]; -0.214 in experiment [13]. Moreover, the composite z-score in experiment [14] amounted to 0.0976; in experiment [15] it was 2.27; in [16], 0.283; with Sam68 (KHDRBS1), 0.925; in experiment [17] it was 0.394; in experiment [18], 0.834. In [2], this molecule gave a z-score of -3.41. The composite Z-score in experiment [11] is -0.355 (inactive).
Take `COc1ccccc1CN1C(=O)c2ccccc2[C@@]2(Cc3ccccc3N(CCCN(C)C)C2=O)[C@@H]1c1ccc(CO)cc1`: the composite z-score in experiment [1] was -0.0362; in [3] it was 0.524; in [4] it was -0.0574; in experiment [5] it was -0.688; in experiment [6], -0.165; in [7], -0.282. Besides, the composite z-score is -0.273 in experiment [8]; 0.0163 in [9]; -0.94 in experiment [10]; -0.909 with Albumin (Bos taurus); -0.0797 in experiment [12]; 0.0687 in experiment [13]. Further, the composite z-score in [14] was -0.271; in [15] it was 0.5; in experiment [16], -0.0231; in the experiment on Sam68 (KHDRBS1), -0.204; in experiment [17], 1.27; in experiment [18] it was 0.417. In addition, in experiment [2], the z-score was -1.86. The composite Z-score in [11] is 0.027 (inactive).
As for `O=C1OCCC=C[C@H]2OC34C=CCN(Cn5nnc6ccccc65)C(=O)[C@H]3N(CCO)C(=O)[C@@H]4C12` (stereo not given in full), the composite z-score in [1] was -1.59; in experiment [3], -2.07; in experiment [4] it was -0.4; in [5] it was 0.262; in [6], -0.252; in experiment [7], -0.262. Also, the composite z-score in experiment [8] was 0.328; in experiment [9] it was -0.618; in experiment [10] it was 1.1; with Albumin (Bos taurus) it was 0.995; in experiment [12] it was -0.475; in experiment [13], -0.227. For the same molecule, the composite z-score in [14] is 0.866; in experiment [15], -0.403; in experiment [16] it was -0.38; in the experiment with Sam68 (KHDRBS1), -0.75; in [17] it was -1.75; in [18], -1.75. Moreover, the z-score in experiment [2] was -0.772. Further, the composite Z-score in [11] was 0.6 (inactive).
`CCOC(=O)C[C@H]1[C@H](OC(=O)c2ccc(-c3ccccc3)cc2)[C@@H](NC(=O)c2ccccc2)c2cc(OCCCO)ccc2N1C(=O)Cc1ccc(OC)cc1`: the composite z-score is -0.149 in experiment [1]; 0.199 in experiment [3]; 0.594 in experiment [4]; 0.534 in [5]; -0.1 in [6]; -0.147 in [7]. In addition, the composite z-score is -0.18 in [8]; 0.328 in experiment [9]; 0.281 in [10]; 0.372 in the experiment with Albumin (Bos taurus); -0.0077 in experiment [12]; -0.0664 in [13]. For the same molecule, the composite z-score was -0.0275 in [14]; 0.368 in experiment [15]; 0.311 in [16]; -0.254 with Sam68 (KHDRBS1); -0.399 in experiment [17]; -0.769 in [18]. Further, the z-score in [2] was -1.41. The composite Z-score in experiment [11] was -0.316 (inactive).
With `O=C(CS)NCCCCCNC(=O)[C@H]1C[C@H]2C(=O)NCC(=O)N2[C@H]1c1cccc(OCCO)c1`, the composite z-score is -1.02 in experiment [1]; -0.356 in experiment [3]; -0.213 in experiment [4]; 0.787 in [5]; -0.152 in [6]; 0.294 in experiment [7]. The composite z-score was -0.311 in experiment [8]; -0.631 in [9]; 0.854 in experiment [10]; -0.221 with Albumin (Bos taurus); -0.249 in experiment [12]; -0.164 in experiment [13]. Besides, the composite z-score in [14] was 0.728; in experiment [15], 0.0504; in [16] it was -0.442; with Sam68 (KHDRBS1), -0.956; in [17], 0.577; in [18], 0.687. Also, the z-score in experiment [2] came to 1.34. In experiment [11], the composite Z-score is -0.269 (inactive).
As for `CCOc1ccc(N2C(=O)CSC2c2cccc([N+](=O)[O-])c2)cc1` (stereo not given), the composite z-score in [1] is 1.35; in experiment [3], 0.216; in experiment [4], 0.847; in experiment [5], 0.615; in experiment [6], -0.0383; in experiment [7], 0.0796. Further, the composite z-score in [8] was -0.194; in experiment [9], 0.143; in experiment [10], 1.5; with Albumin (Bos taurus), 0.954; in experiment [12], 0.133; in [13] it was -0.14. Further, the composite z-score was found to be 0.36 in experiment [14]; 1.63 in experiment [15]; 0.181 in [16]; 0.829 with Sam68 (KHDRBS1); 0.428 in experiment [17]; 0.789 in experiment [18]. In experiment [2], this molecule gave a z-score of -0.343. Besides, in [11], the composite Z-score was 0.625 (inactive).
